Test results published in PubChem BioAssay (Tox21).
Records with an inconclusive call do not appear. Where a call stands in place of a potency, no number is given. Values without a mark were called inactive. Activity calls are given as the source filed them. Calls come from the whole dose curve; as a rule, active = well fitted activation curve with a large enough effect in the repeat runs; inconclusive = weak or mixed curves; inactive = flat fitted curve, though single readings scatter.

Assay: A CellTox Green Cytotoxicity Assay to monitor cytotoxicity in HEK293 cells - 16 hour (AID 1224888); note: nearly all actives have a fitted effect of over 35% in size
Settings: CellTox Green fluorescence; series mostly up to 76.8 µM
Description: National Center for Advancing Translational Sciences [NCATS]
NIH Chemical Genomics Center [NCGC]
U.S. Environmental Protection Agency [EPA]
National Institutes of Environmental Health Sciences [NIEHS]
National Toxicology Program [NTP]
Cell-based models are critical for drug discovery. Determining the natural cytotoxic effects resulting from test compounds is an essential research activity. A CellTox Green Cytotoxicity Assay to monitor cytotoxicity in real time of continues cell culture during 40 hours of the compound treatment was used to screen Tox21 10K library compounds in Hek293 cells. CellTox Green Cytotoxicity Assay is a nonlytic, homogeneous, biofluorescent method to measure cytotoxicity in cell culture after experimental manipulation. The assay system uses a proprietary asymmetric cyanine dye that is excluded from viable cells but preferentially stains the dead cell's DNA. […] Viable cells produce no appreciable increases in fluorescence. Therefore, the fluorescence signal produced by the binding interaction with dead cell DNA is proportional to cytotoxicity.
The mixture of Hek293 cell suspension and reagents were dispensed at 600cells/6 ul/well in 1536-well tissue culture treated black solid bottom plates using a Multidrop dispenser. After the assay plates were incubated at a 37 C/5% CO2 incubator for 5 hours, 23 nL of compounds dissolved in DMSO, positive and negative controls was transferred to the assay plate by a pintool work station. The plates were incubated at 37 C for 40 hours. The fluorescence intensity were measured at 0h, 8h, 16h, 24h, 32h and 40h time points using ViewLux plate reader during compound treatment.

SMILES	Potency	activity change
C=C(C)CS(=O)(=O)O	inactive	–
C=C[Si](OC(=C)C)(OC(=C)C)OC(=C)C	inactive	–
N=C(N)c1ccccc1	inactive	–
O=C(O)CNC(=O)c1ccc([N+](=O)[O-])cc1	inactive	–
CCOC(=O)c1c(C)n(C)c2ccc(O)cc12	inactive	–
Cc1c(O)cccc1O	inactive	–
CCOC(=O)[C@H](CCc1ccccc1)N[C@@H](C)C(=O)N1[C@H](C(=O)O)C[C@@H]2CCC[C@@H]21	inactive	–
C[N+](C)(C)CC(O)CC(=O)[O-] (stereo not given)	inactive	–
CO/N=C(/C(=O)N[C@@H]1C(=O)N2C(C(=O)OCOC(=O)C(C)(C)C)=C(C)CS[C@H]12)c1csc(N)n1	inactive	–
O=C1CCCN1C1CCCCC1	inactive	–
COC(=O)NN	inactive	–
N[C@H](C(=O)O)c1ccc(O)cc1	–	0.584% [at 15.8 µM, stronger effect = higher value]
C=C(C)C(=O)OCCCCCCCC(C)C	inactive	–
CCc1cccc2c(CCO)c[nH]c12	inactive	–
OC(CCN1CCCCC1)(c1ccccc1)C1CC2C=CC1C2 (stereo not given)	inactive	–
NS(=O)(=O)c1cc(C(=O)O)cc(N2CCCC2)c1Oc1ccccc1	inactive	–
CCC(C)C1CCCCC1=O (stereo not given)	inactive	–
CN1C(=O)N(C)C(O)C1O (stereo not given)	inactive	–
CCCCCSCCCCC	inactive	–
O=C1CCCC(=O)C1	inactive	–

SMILES	Potency	activity change
C=COCC1CCC(CO)CC1 (stereo not given)	inactive	–
COC(=O)C1=C(C)NC(C)=C(C(=O)OC)C1c1ccccc1[N+](=O)[O-]	inactive	–
CCCC(=O)O[C@]1(C(=O)CO)CC[C@H]2[C@@H]3CCC4=CC(=O)CC[C@]4(C)[C@H]3[C@@H](O)C[C@@]21C	inactive	–
CCc1ccc(O)c(OC)c1	inactive	–
OC[C@]1(O)OC[C@@H](O)[C@H](O)[C@@H]1O	inactive	–
O=[N+]([O-])c1ccc(F)cc1F	inactive	–
Cn1cc(S(C)=O)c(=O)c2ccc(F)cc21 (stereo not given)	inactive	–
NC(=O)c1ccc(N)cc1	inactive	–
c1cnc(N2CCN(Cc3ccc4c(c3)OCO4)CC2)nc1	inactive	–
Nc1cc(=O)[nH]c(N)n1	inactive	–
Cc1cc2c(cc1S(N)(=O)=O)S(=O)(=O)CCC2	inactive	–
Oc1ccc(C2CNCCc3c2cc(O)c(O)c3Cl)cc1 (stereo not given)	inactive	–
CCOC(=O)c1ccc(C)cc1	inactive	–
CCC(C)S (stereo not given)	–	1.7% [at 2.72 µM, stronger effect = higher value]
CC/C=C\CC/C=C/CO	inactive	–
NC(=O)Nc1ccccc1	inactive	–
CC(=O)N(CC(O)CO)c1c(I)c(C(=O)NCCO)c(I)c(C(=O)NCC(O)CO)c1I (stereo not given)	inactive	–
CC(C)=CCCC(C)CC(=O)O (stereo not given)	inactive	–
CCOC(=O)c1cccc(N)c1	inactive	–
O=C(O)CN(CCOCCOCCN(CC(=O)O)CC(=O)O)CC(=O)O	–	1.33% [at 0.29 µM, stronger effect = higher value]
